Experimental data published in PubChem BioAssay (EPA / NIEHS).
Active and inactive are the calls of the source. Rule for the calls: active = hit-call score of the fitted dose curve at least 0.9, where 1 is the maximum; inactive = score below 0.9.

Tests used:
Conditions in all cases: mRNA level, 48 h; actives raise or lower the signal
[1] = read-out: MYC, MYC (gene 4609); assay: LTEA_HepaRG_MYC: Life Technologies and Expression Analysis (LTEA) Assay for MYC using HepaRG (AID 2283518)
Procedure, shortened: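 HepaRG, ~100,000 cells/well, collagen I; 48 h plating; serum-free induction medium; 48 h dosing, duplicate, 100 uM top, half-log, 0.5% DMSO; total RNA → qRT-PCR MYC; gain/loss fit vs DMSO.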

[2] = read-out: matrix metalloproteinase-3 (MMP3), MMP3 (gene 4314); assay: LTEA_HepaRG_MMP3: Life Technologies and Expression Analysis (LTEA) Assay for matrix metalloproteinase-3 (MMP3) using HepaRG (AID 2283519)
Procedure, shortened: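 HepaRG, human; 48 h dosing, 8 conc. (max 100 uM, half-log), duplicate, 0.5% DMSO. Readout: MMP3 transcript by Fluidigm TaqMan qRT-PCR, ACTB/GAPDH/POLR2A-normalised. Gain or loss fitted vs DMSO.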

[3] = read-out: Paternally Expressed 10 (PEG10), PEG10 (gene 23089); assay: LTEA_HepaRG_PEG10: Life Technologies and Expression Analysis (LTEA) Assay for Paternally Expressed 10 (PEG10) using HepaRG (AID 2283520);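 for AC50: PEG10 transcript by qRT-PCR normalised to ACTB GAPDH and POLR2A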
Procedure, shortened: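 Chemicals tested on HepaRG cells for 48 h, highest concentration 100 uM. PEG10 expression assessed by qRT-PCR relative to DMSO control.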

[4] = read-out: Nuclear factor NF-kappa-B p105 subunit (Homo sapiens) (UniProt P19838); assay: LTEA_HepaRG_NFKB1: Life Technologies and Expression Analysis (LTEA) Assay for Nuclear Factor Kappa B Subunit 1 (NFKB1) using HepaRG (AID 2283521)
Procedure, shortened: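 Human HepaRG cells receive eight half-log concentrations, highest 100 uM, for 48 h. NFKB1 expression is then quantified by qRT-PCR and analysed for up- or down-regulation relative to 0.5% DMSO vehicle.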

[5] = read-out: Protein phosphatase 2A (PPP2R4), PTPA (gene 5524); assay: LTEA_HepaRG_PPP2R4: Life Technologies and Expression Analysis (LTEA) Assay for Protein phosphatase 2A (PPP2R4) using HepaRG (AID 2283522)
Procedure, shortened: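 Gene-expression endpoint in HepaRG hepatic cells: 48 h treatment across eight half-log concentrations up to 100 uM in 0.5% DMSO. PPP2R4 mRNA by qRT-PCR, normalized to three endogenous control genes.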

[6] = read-out: Phosphatase and tensin (PTEN), PTEN (gene 5728); assay: LTEA_HepaRG_PTEN: Life Technologies and Expression Analysis (LTEA) Assay for Phosphatase and tensin (PTEN) using HepaRG (AID 2283523)
Procedure, shortened: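 Read-out is PTEN transcript level by multiplexed TaqMan qRT-PCR after 48 h chemical treatment of human HepaRG cultures in serum-free induction medium. Concentrations spanned 100 uM downward in half-log steps, 0.5% DMSO throughout; activity fitted in both directions against vehicle.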

[7] = read-out: solute carrier (SLC22A1), SLC22A1 (gene 6580); assay: LTEA_HepaRG_SLC22A1: Life Technologies and Expression Analysis (LTEA) Assay for solute carrier (SLC22A1) using HepaRG (AID 2283524);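 for AC50: differentiated human HepaRG liver cells in serum-free induction medium; TaqMan qRT-PCR normalized to ACTB GAPDH and POLR2A housekeeping genes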
Procedure, shortened: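 HepaRG (human liver line), 48 h dosing in serum-free induction medium; 8 conc., half-log down from 100 uM, 0.5% DMSO vehicle, duplicates. Endpoint: SLC22A1 mRNA, qRT-PCR, housekeeping-normalized; gain/loss fit vs DMSO.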

[8] = read-out: Pyruvate Dehydrogenase Kinase 4 (PDK4), PDK4 (gene 5166); assay: LTEA_HepaRG_PDK4: Life Technologies and Expression Analysis (LTEA) Assay for Pyruvate Dehydrogenase Kinase 4 (PDK4) using HepaRG (AID 2283525)
Procedure, shortened: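 In this multiplexed human HepaRG expression assay, cells are treated 48 h with test chemicals across an eight-point range starting at 100 uM. PDK4 mRNA changes, normalized to ACTB/GAPDH/POLR2A, are fitted in both directions relative to vehicle.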

[9] = read-out: Nuclear factor erythroid 2-related factor 2 (Homo sapiens) (UniProt Q16236); assay: LTEA_HepaRG_NFE2L2: Life Technologies and Expression Analysis (LTEA) Assay for Nuclear factor erythroid 2-related factor 2 (NFE2L2) Transcription Factor using HepaRG (AID 2283527)
Procedure, shortened: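 Transcript level of NFE2L2 is the read-out, measured by microfluidic TaqMan qRT-PCR and normalized to three housekeeping genes. Human HepaRG cultures received test chemical for 48 h at up to 100 uM in half-log steps. Gain or loss of signal is fitted relative to 0.5% DMSO.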

[10] = read-out: NAD(P)H dehydrogenase [quinone] 1 (NQO1), NQO1 (gene 1728); assay: LTEA_HepaRG_NQO1: Life Technologies and Expression Analysis (LTEA) Assay for NAD(P)H dehydrogenase [quinone] 1 (NQO1) using HepaRG (AID 2283526)
Procedure, shortened: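 Human HepaRG hepatic cells received chemicals for 48 h in serum-free induction medium with 0.5% DMSO, up to 100 uM. Expression was assessed by TaqMan qRT-PCR against housekeeping controls and fitted bidirectionally against DMSO.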

Measured: AC50

Nuclear factor erythroid 2-related factor 2 (Homo sapiens), sequence (Q16236 whole entry, looked up): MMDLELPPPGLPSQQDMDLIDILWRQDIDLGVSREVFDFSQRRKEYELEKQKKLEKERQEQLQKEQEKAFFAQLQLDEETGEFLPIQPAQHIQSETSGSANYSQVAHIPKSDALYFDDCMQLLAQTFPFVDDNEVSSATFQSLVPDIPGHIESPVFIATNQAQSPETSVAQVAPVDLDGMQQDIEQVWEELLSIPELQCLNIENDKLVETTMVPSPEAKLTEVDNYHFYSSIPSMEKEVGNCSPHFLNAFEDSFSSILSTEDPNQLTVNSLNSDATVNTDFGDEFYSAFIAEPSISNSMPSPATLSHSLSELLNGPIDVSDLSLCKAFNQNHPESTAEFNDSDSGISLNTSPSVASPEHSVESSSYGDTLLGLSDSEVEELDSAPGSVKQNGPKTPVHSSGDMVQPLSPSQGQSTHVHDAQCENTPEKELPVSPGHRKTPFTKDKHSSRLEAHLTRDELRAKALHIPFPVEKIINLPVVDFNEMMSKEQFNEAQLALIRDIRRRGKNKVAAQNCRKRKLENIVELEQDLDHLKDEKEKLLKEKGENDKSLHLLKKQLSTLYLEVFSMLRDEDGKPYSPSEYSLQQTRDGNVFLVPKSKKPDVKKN
Nuclear factor NF-kappa-B p105 subunit (Homo sapiens), sequence (P19838 whole entry, looked up): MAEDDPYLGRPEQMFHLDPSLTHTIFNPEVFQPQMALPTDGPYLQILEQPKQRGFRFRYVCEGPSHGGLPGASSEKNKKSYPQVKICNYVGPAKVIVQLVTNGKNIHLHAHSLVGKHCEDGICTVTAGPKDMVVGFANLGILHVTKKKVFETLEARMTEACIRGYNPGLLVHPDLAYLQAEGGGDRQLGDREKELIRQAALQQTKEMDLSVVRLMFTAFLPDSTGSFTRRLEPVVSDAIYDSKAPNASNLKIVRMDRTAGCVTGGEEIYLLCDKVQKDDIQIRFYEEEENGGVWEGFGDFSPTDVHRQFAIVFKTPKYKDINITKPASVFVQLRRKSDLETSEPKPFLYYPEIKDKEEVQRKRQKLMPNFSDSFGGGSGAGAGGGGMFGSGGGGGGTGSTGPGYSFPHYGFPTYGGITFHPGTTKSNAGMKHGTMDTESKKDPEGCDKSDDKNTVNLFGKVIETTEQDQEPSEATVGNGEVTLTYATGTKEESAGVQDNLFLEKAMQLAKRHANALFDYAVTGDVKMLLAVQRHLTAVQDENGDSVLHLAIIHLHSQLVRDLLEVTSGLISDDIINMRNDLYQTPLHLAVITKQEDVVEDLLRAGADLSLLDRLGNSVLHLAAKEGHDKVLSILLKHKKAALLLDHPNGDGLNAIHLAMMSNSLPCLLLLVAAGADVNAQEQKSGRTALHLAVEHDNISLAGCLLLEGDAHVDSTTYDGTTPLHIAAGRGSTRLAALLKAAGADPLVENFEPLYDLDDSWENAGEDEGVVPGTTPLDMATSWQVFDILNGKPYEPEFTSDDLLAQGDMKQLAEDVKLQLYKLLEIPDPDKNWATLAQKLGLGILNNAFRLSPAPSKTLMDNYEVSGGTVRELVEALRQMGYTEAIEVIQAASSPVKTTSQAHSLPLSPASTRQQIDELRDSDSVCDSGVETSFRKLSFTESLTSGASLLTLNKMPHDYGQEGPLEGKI

Oc1cccc(O)c1
not listed: [10]
inactive: all other assays above

O=C(O)c1ccccc1C(c1ccc(O)cc1)c1ccc(O)cc1
not listed: [10]
inactive: all other assays above

CC(=O)NC1(c2cccc(F)c2)CCN(CC[C@@]2(c3ccc(Cl)c(Cl)c3)CN(c3ccccc3)C(=O)CO2)CC1
active: [4] 61.6 µM | [6] 65.3 µM | [7] 77.2 µM | [9] 76.3 µM
inactive: all other assays above

O=C(O)Cc1cc(I)c(Oc2cc(I)c(O)c(I)c2)c(I)c1
active: [1] 52 µM | [2] 51.5 µM | [3] 0.228 µM | [4] 52.8 µM | [5] 54.9 µM | [6] 59.9 µM | [7] 53.1 µM | [8] 49.6 µM | [10] 33.5 µM | [9] 54.9 µM

CC(C)CCCCCCOC(=O)CCCCC(=O)OCCCCCCC(C)C
not listed: [10]
inactive: all other assays above

Cc1cc(CCN2CCN(c3nsc4ccccc34)CC2)cc2c1NC(=O)CC2(C)C
active: [1] 87.1 µM | [7] 84.8 µM | [8] 4.39 µM | [9] 50 µM
inactive: all other assays above

CC(C)(C)c1ccc(O)c(C(C)(C)C)c1
active: [4] 0.162 µM
inactive: all other assays above

CCCCOCCO
inactive: all assays above

CCCOc1sc(C(=O)N2CCC(c3cc(CN)ccc3F)CC2)c(C)c1Br
inactive: all assays above

Nc1cccc2c(N)cccc12
active: [3] 9.92 µM | [7] 50 µM
not listed: [10]
inactive: all other assays above

CCOC(=O)CC(O)(CC(=O)OCC)C(=O)OCC
inactive: all assays above

ClC1=C(Cl)C(Cl)(Cl)C(Cl)=C1Cl
inactive: all assays above

CCCCCCCCCCCCc1ccccc1S(=O)(=O)O
active: [1] 37.8 µM | [2] 26.9 µM | [5] 21.2 µM | [6] 12 µM | [7] 93.2 µM | [8] 10.8 µM | [9] 19.9 µM
inactive: [3] | [4] | [10]

CC1=C(/C=C/C(C)=C/C=C/C(C)=C/C(=O)O)C(C)(C)CCC1
active: [1] 22.7 µM | [2] 18 µM | [3] 9 µM | [7] 22.9 µM | [8] 33.8 µM | [9] 20.4 µM
inactive: [4] | [5] | [6]
